# Data as given in PubChem BioAssay.
# The source made the active and inactive calls. Unless noted, the rule behind the calls is not given here.
# How the values were obtained:
# [1] = tested on: Wnt5a (protein binding on small-molecule microarray); assay: Wnt5a binders on small-molecule microarray, primary screen, biophysical, 635/667 nm fluorescence (AID 1142); details: 635 nm fluorescence, higher = more signal;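 note: fluorescence read at 667 nm with signal to noise per printed feature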
# [2] = cell viability in Huh7 cells, primary screen, cytotoxicity control for HCV replication inhibitor project, CellTiter-Glo luminescence, basal, 48 h (AID 1143); details: Huh7 HCV replicon, higher = more signal, called active from +8 up or from −8 down;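 note: Huh7 hepatoma cells carrying a hepatitis C replication reporter with no stimulus; test concentration not given here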
# [3] = P. aeruginosa biofilm formation inhibitors, primary screen, PAO1 strain, BacTiter-Glo luminescence, LB-PBS (AID 1144); details: 12 h, higher = more signal
# [4] = CREB reporter modulators without forskolin, primary screen, cell-based, PC12, CRE-LacZ reporter, unstimulated (AID 1145); details: no forskolin, luminescence, 4.5 h, higher = more signal, called active from +8 up or from −8 down
# [5] = CREB reporter modulators under forskolin, primary screen, cell-based, PC12, CRE-LacZ reporter, forskolin-stimulated (AID 1146); details: luminescence, 4.5 h, higher = more signal, called active from +8 up or from −8 down;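 note: PC12 cells with 6xCRE LacZ reporter stimulated by forskolin 10 µM; beta-galactosidase reporter signal reflecting CREB driven transcription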
# [6] = biological target: Streptavidin (Streptomyces avidinii) (UniProt P22629); assay: streptavidin binders on small-molecule microarray, primary screen, artefact control for SMM compound annotation, biophysical, 635/667 nm fluorescence (AID 1147); details: streptavidin binding, higher = more signal;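 note: signal reflects streptavidin binding to arrayed compounds as a control protein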
# [7] = small-molecule binders of probe aInhba, primary screen, biochemical, small-molecule microarray, 635/667 nm fluorescence (AID 1148); details: higher = more signal;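 note: score merges 667nm spot fluorescence with signal-to-noise for antibody binding to printed compounds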
# Torsin-1A (Homo sapiens) [8] = biological target: Torsin-1A (Homo sapiens) (UniProt O14656); assay: torsin A binders from cell lysate, primary screen, small-molecule microarray, wild-type, 635/667 nm (AID 1149); details: COS7 hTOR1A-WT lysate, 635 nm fluorescence, higher = more signal
# Torsin-1A (Homo sapiens) [9] = biological target: Torsin-1A (Homo sapiens) (UniProt O14656); assay: small-molecule binders of mutant TOR1A in lysate, primary screen, cell lysate, small-molecule microarray, COS7 lysate, 635/667 nm fluorescence (AID 1150); details: COS7 hTOR1A mutant lysate, 635 nm fluorescence, higher = more signal;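 note: score pools 667 nm emission and signal to noise measuring lysate protein binding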
# [10] = tested on: Sonic hedgehog protein (Shh); assay: small-molecule binders of Shh protein, primary screen, biochemical, small-molecule microarray, 635/667 nm fluorescence (AID 1151); details: small-molecule microarray binding, 635 nm fluorescence; higher = more signal;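 note: Shh protein binding to compounds spotted on small-molecule microarray slides; score combines spot fluorescence intensity with signal-to-noise across triplicate slides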
# [11] = E. coli DRC41 culture turbidity changes, primary screen, E. coli filamentation inducer project, strain DRC41, OD650, 48 h (AID 1152);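 note: E. coli MC1000 strain DRC41 lacking acrAB efflux pump and sulA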; details: E. coli DRC41 (acrAB sulA), higher = more signal, called active from +8 up or from −8 down
# [12] = small-molecule binders of probe aLefty1, primary screen, biochemical, small-molecule microarray, 635/667 nm fluorescence (AID 1153); details: higher = more signal;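 note: score merges spot fluorescence with signal-to-noise ratio from the scanned slide images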
# [13] = PSAC antagonists in infected red cells, primary screen, cell-based, P. falciparum Indochina, OD700, 1 h (AID 1154); details: P. falciparum Indochina infected RBC osmotic lysis, higher = more signal, called active from +8 up or from −8 down
# [14] = PSAC antagonists in infected red cells, primary screen, cell-based, P. falciparum Indochina, OD700, 2 h (AID 1155);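 note: lysis reports solute entry through the parasite surface anion channel PSAC; channel blockers reduce lysis of infected cells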; details: P. falciparum Indochina infected erythrocytes, osmotic lysis OD700; higher = more signal, called active from +8 up or from −8 down
# [15] = osmotic lysis modulators in infected erythrocytes, primary screen, PSAC antagonist project, cell-based, P. falciparum Indochina, OD700, 3 h (AID 1156); details: higher = more signal, called active from +8 up or from −8 down
# [16] = PSAC antagonists in infected red cells, primary screen, cell-based, P. falciparum Indochina, OD700, 18 h (AID 1157); details: P. falciparum Indochina infected erythrocytes, osmotic lysis OD700, 18 h; higher = more signal, called active from +8 up or from −8 down
# [17] = modulators of S6 phosphorylation in cells, primary screen, cell-based, A549, cytoblot, luminescence, serum-stimulated (AID 1158); details: A549 phospho-S6 cytoblot, 5 h, higher = more signal;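 note: serum-stimulated A549 lung adenocarcinoma cells; signal is phosphorylated S6 detected by cytoblot immunostaining with HRP secondary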
# [18] = biological target: NADPH oxidase 2 (Homo sapiens) (UniProt P04839); assay: NOX2-dependent H2O2 signal modulators, primary screen, NOX inhibitor project, cell-based, HEK293-NOX2, PMA-stimulated, Amplex Red fluorescence (AID 1159); details: 45 min, higher = more signal, called active from +8 up or from −8 down; note: test concentration not given here
# [19] = biological target: NADPH oxidase 4 (Homo sapiens) (UniProt Q9NPH5); assay: NOX4-dependent H2O2 signal modulators, primary screen, NOX inhibitor project, cell-based, HEK293-NOX4, tetracycline-induced, Amplex Red fluorescence (AID 1160); details: 45 min, higher = more signal, called active from +8 up or from −8 down
# [20] = biological target: NADPH oxidase 5 (Homo sapiens) (UniProt Q96PH1); assay: NOX5-dependent H2O2 signal modulators, primary screen, NOX inhibitor project, cell-based, HEK293-NOX5, Amplex Red fluorescence (AID 1161); details: HEK293-NOX5, ionomycin, 45 min, higher = more signal
# NADPH oxidase 5 (Homo sapiens), sequence (Q96PH1 whole entry, looked up): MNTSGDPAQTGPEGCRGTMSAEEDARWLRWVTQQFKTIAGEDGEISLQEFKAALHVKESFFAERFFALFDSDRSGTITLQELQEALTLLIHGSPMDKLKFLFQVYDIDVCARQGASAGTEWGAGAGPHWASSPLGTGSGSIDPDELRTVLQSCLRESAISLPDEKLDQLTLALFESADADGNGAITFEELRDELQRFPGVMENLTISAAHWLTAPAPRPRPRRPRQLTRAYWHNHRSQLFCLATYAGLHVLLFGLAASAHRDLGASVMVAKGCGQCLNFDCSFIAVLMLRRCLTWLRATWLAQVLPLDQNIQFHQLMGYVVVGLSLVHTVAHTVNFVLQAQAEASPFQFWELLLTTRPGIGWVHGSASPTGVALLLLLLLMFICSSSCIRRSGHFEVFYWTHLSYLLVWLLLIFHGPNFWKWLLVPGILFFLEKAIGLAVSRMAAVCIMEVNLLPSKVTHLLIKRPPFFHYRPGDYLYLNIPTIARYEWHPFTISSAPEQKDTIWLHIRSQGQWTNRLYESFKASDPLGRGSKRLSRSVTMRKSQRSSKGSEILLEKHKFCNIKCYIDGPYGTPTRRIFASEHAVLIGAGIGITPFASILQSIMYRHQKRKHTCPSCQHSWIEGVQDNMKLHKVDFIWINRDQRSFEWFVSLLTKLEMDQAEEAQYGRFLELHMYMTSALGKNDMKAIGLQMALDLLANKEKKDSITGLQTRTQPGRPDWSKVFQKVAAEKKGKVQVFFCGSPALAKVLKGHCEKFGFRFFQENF
# NADPH oxidase 4 (Homo sapiens), sequence (Q9NPH5 whole entry, looked up): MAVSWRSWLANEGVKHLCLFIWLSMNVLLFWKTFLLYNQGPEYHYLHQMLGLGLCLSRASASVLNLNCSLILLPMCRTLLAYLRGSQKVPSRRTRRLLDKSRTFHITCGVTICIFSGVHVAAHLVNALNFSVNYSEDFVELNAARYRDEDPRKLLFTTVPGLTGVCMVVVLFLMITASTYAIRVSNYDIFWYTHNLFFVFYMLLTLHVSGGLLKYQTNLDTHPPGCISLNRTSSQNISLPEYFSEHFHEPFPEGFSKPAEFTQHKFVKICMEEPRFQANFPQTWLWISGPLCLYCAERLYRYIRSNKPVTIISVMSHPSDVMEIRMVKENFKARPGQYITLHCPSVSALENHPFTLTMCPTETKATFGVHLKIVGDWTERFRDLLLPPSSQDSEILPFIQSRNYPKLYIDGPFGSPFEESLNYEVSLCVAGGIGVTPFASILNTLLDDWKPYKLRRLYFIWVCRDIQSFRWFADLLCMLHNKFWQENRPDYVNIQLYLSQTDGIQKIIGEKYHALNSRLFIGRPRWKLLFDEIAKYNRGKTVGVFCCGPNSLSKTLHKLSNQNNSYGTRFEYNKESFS
# Streptavidin (Streptomyces avidinii), sequence (P22629 whole entry, looked up): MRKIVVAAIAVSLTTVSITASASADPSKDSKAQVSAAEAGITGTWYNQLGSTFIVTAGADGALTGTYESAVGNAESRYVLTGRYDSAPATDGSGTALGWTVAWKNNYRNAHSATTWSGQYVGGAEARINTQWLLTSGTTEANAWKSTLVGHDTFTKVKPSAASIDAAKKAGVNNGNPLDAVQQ
# NADPH oxidase 2 (Homo sapiens), sequence (P04839 whole entry, looked up): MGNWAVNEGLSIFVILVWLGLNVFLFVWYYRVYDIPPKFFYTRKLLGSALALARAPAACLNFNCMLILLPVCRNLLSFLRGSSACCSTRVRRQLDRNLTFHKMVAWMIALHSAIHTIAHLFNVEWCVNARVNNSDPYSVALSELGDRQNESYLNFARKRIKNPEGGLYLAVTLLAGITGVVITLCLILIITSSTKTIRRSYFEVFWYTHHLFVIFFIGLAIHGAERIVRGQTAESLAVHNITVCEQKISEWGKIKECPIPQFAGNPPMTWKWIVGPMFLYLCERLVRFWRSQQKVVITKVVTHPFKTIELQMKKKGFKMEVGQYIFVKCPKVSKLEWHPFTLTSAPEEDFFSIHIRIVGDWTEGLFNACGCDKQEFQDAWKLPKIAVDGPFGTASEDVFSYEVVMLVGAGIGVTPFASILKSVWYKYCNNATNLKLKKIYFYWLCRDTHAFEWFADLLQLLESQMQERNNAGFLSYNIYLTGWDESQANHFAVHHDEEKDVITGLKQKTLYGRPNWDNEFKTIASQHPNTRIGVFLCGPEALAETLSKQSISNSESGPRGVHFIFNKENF
# Torsin-1A (Homo sapiens), sequence (O14656 whole entry, looked up): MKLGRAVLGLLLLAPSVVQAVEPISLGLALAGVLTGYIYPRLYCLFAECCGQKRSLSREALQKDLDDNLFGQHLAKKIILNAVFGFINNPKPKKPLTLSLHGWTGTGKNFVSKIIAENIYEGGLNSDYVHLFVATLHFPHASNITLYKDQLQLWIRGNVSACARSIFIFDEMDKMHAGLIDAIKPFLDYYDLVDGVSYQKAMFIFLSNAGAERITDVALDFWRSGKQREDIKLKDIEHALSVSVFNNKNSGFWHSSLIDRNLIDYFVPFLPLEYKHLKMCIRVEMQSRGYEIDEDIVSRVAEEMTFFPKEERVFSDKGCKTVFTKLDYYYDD
SMILES,composite z-score [1],z-score [2],z-score [3],z-score [4],z-score [5],composite z-score [6],composite z-score [7],composite z-score (Torsin-1A (Homo sapiens) [8]),composite z-score (Torsin-1A (Homo sapiens) [9]),composite z-score [10],z-score [11],composite z-score [12],z-score [13],z-score [14],z-score [15],z-score [16],z-score [17],z-score [18],z-score [19],z-score [20]
CN(C)CCCNC(=O)[C@@]1(Cc2ccccc2I)c2ccccc2C(=O)N(C2CCCCC2)[C@H]1c1ccc(CO)cc1,0.418,-5.91 (inactive),1.69 (inactive),2.12 (inactive),1.76 (inactive),1.19,0.41,0.305,0.794,0.618,-2.04 (inactive),0.482,2.37 (inactive),-0.0009 (inactive),-2.34 (inactive),-0.456 (inactive),-2.25,-9.9 (active),-4.06 (inactive),-3.65
O=C(NCc1ccccc1)[C@@H]1c2ccccc2C(=O)N(Cc2ccc(OC(F)(F)F)cc2)[C@H]1c1ccc(CO)cc1,-0.134,-0.495 (inactive),0.0274 (inactive),0.208 (inactive),0.129 (inactive),-0.756,0.0102,0.521,0.162,-0.493,0.39 (inactive),0.656,3.9 (inactive),0.566 (inactive),1.56 (inactive),0.158 (inactive),0.503,-3.06 (inactive),0.263 (inactive),0.401
COC(=O)[C@@]1(Cc2ccccc2)[C@H]2c3cc(C(=O)N(C)C)n(CCO)c3C[C@H]2CN1C(=O)c1ccccc1,0.518,0.254 (inactive),0.409 (inactive),0.583 (inactive),-0.609 (inactive),2.16,0.329,-0.212,0.133,-0.611,-1.65 (inactive),0.188,-0.469 (inactive),0.19 (inactive),-0.0157 (inactive),0.57 (inactive),-0.935,0.714 (inactive),0.111 (inactive),-0.912
CCOc1cc(C(O)C2C=CC3C(=O)N(c4ccccc4)C(=O)C3N2Nc2ccccc2F)ccc1O (stereo not given),0.482,0.777 (inactive),-0.545 (inactive),0.815 (inactive),0.63 (inactive),0.376,0.75,-0.166,0.407,-0.663,-0.469 (inactive),0.875,6.56 (inactive),1.27 (inactive),-0.0788 (inactive),0.926 (inactive),-0.824,-2.32 (inactive),-4.37 (inactive),-4.13
C=C(COC)C(=O)CC[C@H](OC(=O)c1cccnc1)c1ccc(OCCO)cc1,0.965,-2.1 (inactive),0.385 (inactive),1.54 (inactive),0.755 (inactive),0.257,0.103,0.613,1.43,2.4,-0.367 (inactive),-0.285,9.54 (active),1.2 (inactive),0.247 (inactive),0.553 (inactive),-0.271,-0.253 (inactive),0.592 (inactive),-1.26
CCOC(=O)C1=CCC(c2cc3ccccc3[nH]2)N(CCN2CC(C(=O)OCC)=CCC2c2cc3ccccc3[nH]2)C1 (stereo not given),0.125,-1.74 (inactive),-1.85 (inactive),-0.275 (inactive),-0.684 (inactive),0.428,0.162,0.0418,0.104,0.54,-0.889 (inactive),0.379,4.01 (inactive),1.41 (inactive),2.42 (inactive),1.03 (inactive),1.56,-0.756 (inactive),-0.315 (inactive),-0.307
CC(C)(C)N1CC=CC23O[C@@H]4/C=C\CCCOC(=O)C4[C@H]2C(=O)N(CCCCCO)[C@@H]3C1=O (stereo not given in full),-0.552,-0.0495 (inactive),1.27 (inactive),0.191 (inactive),-0.311 (inactive),-0.573,-0.258,-0.185,-1.33,-0.58,-0.81 (inactive),-0.191,0.373 (inactive),0.135 (inactive),-1.09 (inactive),0.0116 (inactive),-0.786,1.16 (inactive),0.0398 (inactive),1.21
Cc1ccc(S[C@]2(C(=O)NCC(F)(F)F)CC(=O)N(Cc3ccccc3C(F)(F)F)[C@@H]2c2ccc(CO)cc2)cc1,-0.186,0.518 (inactive),0.0205 (inactive),-0.349 (inactive),-0.163 (inactive),-1,-0.179,-1.23,0.0748,-0.972,-0.262 (inactive),0.007,1.4 (inactive),-0.107 (inactive),-0.142 (inactive),0.135 (inactive),-0.0621,-2.02 (inactive),0.426 (inactive),-0.0735
C=CC[C@@]1(C(=O)N(C)C)N=C(c2ccc(OCCCO)cc2)O[C@@H]1c1ccccc1CN=[N+]=[N-],0.615,-2.89 (inactive),1.1 (inactive),0.754 (inactive),-0.357 (inactive),1.35,0.143,0.886,1.17,0.38,1.34 (inactive),0.0513,23.1 (active),6.73 (inactive),1.93 (inactive),1.26 (inactive),-0.354,1.85 (inactive),0.736 (inactive),-1.42
O=C(NC1CC1)[C@@H]1c2ccccc2C(=O)N(Cc2ccc(OC(F)(F)F)cc2)[C@H]1c1ccc(CO)cc1,0.227,-2.05 (inactive),-1.32 (inactive),0.441 (inactive),-0.673 (inactive),-0.894,-0.176,-0.0394,0.136,0.391,0.93 (inactive),0.118,1.49 (inactive),-0.538 (inactive),2.44 (inactive),-1.2 (inactive),0.358,0.0746 (inactive),-0.866 (inactive),-0.523
CCOC(=O)C1=C[C@@H](C(C)(C)C)N(S(=O)(=O)c2ccc(C)cc2)[C@H]1c1ccc(C#N)cc1,0.327,-3.61 (inactive),0.261 (inactive),-0.228 (inactive),0.624 (inactive),0.948,0.0785,0.855,1.57,-0.264,-1.02 (inactive),0.337,3.01 (inactive),1.33 (inactive),-0.217 (inactive),0.905 (inactive),-0.561,-0.642 (inactive),-0.508 (inactive),1.11
C=C(CCCC)C(=O)CC[C@H](OC(=O)c1ccccc1-c1ccccc1C(=O)O)c1ccc(OCCO)cc1,0.475,-1.19 (inactive),-1.5 (inactive),-0.35 (inactive),2.12 (inactive),-0.092,0.0614,0.374,0.204,1.91,0.418 (inactive),-0.199,12.3 (active),1.38 (inactive),1.49 (inactive),0.847 (inactive),-0.265,0.135 (inactive),-0.406 (inactive),-1.59
C=C1C(=O)C=C2CN(C(=O)c3ccccc3)[C@@](Cc3ccc(OC)cc3)(C(=O)OC)[C@@H]12,0.458,-3.68 (inactive),0.249 (inactive),0.387 (inactive),0.2 (inactive),1.72,0.863,0.124,0.319,0.193,-1.79 (inactive),1.46,2.02 (inactive),0.368 (inactive),0.218 (inactive),1.23 (inactive),-0.0615,0.427 (inactive),1.1 (inactive),2.68
Cc1ccc(S[C@]2(C(=O)NC3CC3)CC(=O)N(C(C)C)[C@@H]2c2ccc(CO)cc2I)cc1,-0.385,-4.82 (inactive),-1.21 (inactive),0.299 (inactive),1.42 (inactive),-0.677,-0.394,0.778,0.652,0.677,0.839 (inactive),-0.703,5.84 (inactive),-0.558 (inactive),0.927 (inactive),-1.31 (inactive),2.32,0.828 (inactive),-1.91 (inactive),-2.33
CCCCN1CC=CC23O[C@@H]4/C=C\CCCOC(=O)C4[C@H]2C(=O)N(C(CO)C(C)C)[C@@H]3C1=O (stereo not given in full),-0.256,-0.352 (inactive),1.3 (inactive),-0.22 (inactive),-0.182 (inactive),-0.275,0.419,-0.277,-0.455,1.14,-0.539 (inactive),-0.178,1.47 (inactive),0.701 (inactive),0.434 (inactive),0.505 (inactive),-0.515,1.71 (inactive),0.808 (inactive),1.69
O=C1OCCC=C[C@H]2OC34C=CCN(c5ccc6ccccc6c5)C(=O)[C@H]3N(CCO)C(=O)[C@@H]4C12 (stereo not given in full),-0.457,0.291 (inactive),-0.663 (inactive),-0.887 (inactive),0.463 (inactive),-0.906,-0.753,-1.41,-0.669,0.116,-0.701 (inactive),-0.815,0.809 (inactive),0.791 (inactive),1.11 (inactive),0.332 (inactive),-0.366,1.47 (inactive),-0.0539 (inactive),2.41
